The source of these data is ChEMBL document CHEMBL1961873, “Compounds: GSK PKIS; Assays: Nanosyn kinase panel” (2012).

Experiment [1] concerns the target Mast/stem cell growth factor receptor Kit (Homo sapiens) (UniProt P10721). The settings on record: at 1 µM.
Experiment [2] relates to Mast/stem cell growth factor receptor Kit (Homo sapiens), P10721 [D816V]. The settings on record: at 0.1 µM.
The test system is the same in experiment [3]. The settings on record: at 1 µM.
Experiment [4] concerns Mast/stem cell growth factor receptor Kit (Homo sapiens), P10721 [T670I]. The settings on record: at 0.1 µM.
For experiment [5] the test system is unchanged. The settings on record: at 1 µM.
Experiment [6] has as its system Mast/stem cell growth factor receptor Kit (Homo sapiens), P10721 [V560G]. The conditions noted are these: at 0.1 µM.
Experiment [7] has the same test system. The conditions noted are these: at 1 µM.
Experiment [8] deals with Tyrosine-protein kinase Lck (Homo sapiens) (UniProt P06239). The settings on record: at 0.1 µM.
Experiment [9] has the same target. The settings on record: at 1 µM.
The target of experiment [10] is Leukocyte tyrosine kinase receptor (Homo sapiens) (UniProt P29376). The conditions noted are these: at 0.1 µM.
Experiment [11] shares this target. The settings on record: at 1 µM.
Experiment [12] concerns the target Tyrosine-protein kinase Lyn (Homo sapiens) (UniProt P07948). The conditions noted are these: at 0.1 µM.
Experiment [13] has the same target. The settings on record: at 1 µM.
Experiment [14] has the same target. The settings on record: at 0.1 µM. The source holds these as a separate data set.
The target is the same in experiment [15]. The conditions noted are these: at 1 µM. The source holds these as a separate data set.
Experiment [16] has as its target T1, Tyrosine-protein kinase Mer (Homo sapiens) (UniProt Q12866).
T1 sequence (whole entry): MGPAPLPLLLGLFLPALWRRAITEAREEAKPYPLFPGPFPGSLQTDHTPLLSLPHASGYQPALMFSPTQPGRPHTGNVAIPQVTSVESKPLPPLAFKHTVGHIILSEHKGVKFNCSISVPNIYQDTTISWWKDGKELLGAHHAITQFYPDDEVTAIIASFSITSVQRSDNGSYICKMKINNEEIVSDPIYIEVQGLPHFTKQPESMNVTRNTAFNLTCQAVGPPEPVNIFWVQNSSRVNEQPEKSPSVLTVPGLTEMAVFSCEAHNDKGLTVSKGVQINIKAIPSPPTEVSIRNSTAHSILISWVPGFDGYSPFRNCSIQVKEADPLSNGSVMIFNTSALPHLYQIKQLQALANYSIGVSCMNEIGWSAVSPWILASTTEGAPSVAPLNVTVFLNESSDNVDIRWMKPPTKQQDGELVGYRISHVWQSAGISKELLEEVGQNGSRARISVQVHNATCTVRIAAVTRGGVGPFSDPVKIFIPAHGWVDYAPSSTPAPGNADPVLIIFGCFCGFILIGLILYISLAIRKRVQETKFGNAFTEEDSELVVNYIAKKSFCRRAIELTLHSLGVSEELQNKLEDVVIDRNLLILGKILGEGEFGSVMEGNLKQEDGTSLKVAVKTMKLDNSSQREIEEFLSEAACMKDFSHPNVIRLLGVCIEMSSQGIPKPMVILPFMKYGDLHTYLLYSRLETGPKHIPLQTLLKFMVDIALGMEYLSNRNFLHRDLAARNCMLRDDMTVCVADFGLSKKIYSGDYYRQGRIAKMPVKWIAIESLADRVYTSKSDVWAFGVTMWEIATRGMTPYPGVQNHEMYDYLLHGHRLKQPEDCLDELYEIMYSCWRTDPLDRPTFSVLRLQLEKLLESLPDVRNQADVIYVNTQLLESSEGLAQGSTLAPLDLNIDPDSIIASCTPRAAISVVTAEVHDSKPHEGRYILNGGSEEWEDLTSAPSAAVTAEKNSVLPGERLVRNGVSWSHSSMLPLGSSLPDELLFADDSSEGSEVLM
The settings on record: at 0.1 µM.

Experiment [17] deals with T1, Tyrosine-protein kinase Mer (Homo sapiens). The conditions noted are these: at 1 µM.
The target in experiment [18] is Hepatocyte growth factor receptor (Homo sapiens) (UniProt P08581). The settings on record: at 0.1 µM.
Experiment [19] has the same target. The settings on record: at 1 µM.
For experiment [20], the target named is T2, Muscle, skeletal receptor tyrosine-protein kinase (Homo sapiens) (UniProt O15146).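 Note: values are mean inhibition of MuSK from the GSK PKIS kinase screening panel.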
T2 sequence (whole entry): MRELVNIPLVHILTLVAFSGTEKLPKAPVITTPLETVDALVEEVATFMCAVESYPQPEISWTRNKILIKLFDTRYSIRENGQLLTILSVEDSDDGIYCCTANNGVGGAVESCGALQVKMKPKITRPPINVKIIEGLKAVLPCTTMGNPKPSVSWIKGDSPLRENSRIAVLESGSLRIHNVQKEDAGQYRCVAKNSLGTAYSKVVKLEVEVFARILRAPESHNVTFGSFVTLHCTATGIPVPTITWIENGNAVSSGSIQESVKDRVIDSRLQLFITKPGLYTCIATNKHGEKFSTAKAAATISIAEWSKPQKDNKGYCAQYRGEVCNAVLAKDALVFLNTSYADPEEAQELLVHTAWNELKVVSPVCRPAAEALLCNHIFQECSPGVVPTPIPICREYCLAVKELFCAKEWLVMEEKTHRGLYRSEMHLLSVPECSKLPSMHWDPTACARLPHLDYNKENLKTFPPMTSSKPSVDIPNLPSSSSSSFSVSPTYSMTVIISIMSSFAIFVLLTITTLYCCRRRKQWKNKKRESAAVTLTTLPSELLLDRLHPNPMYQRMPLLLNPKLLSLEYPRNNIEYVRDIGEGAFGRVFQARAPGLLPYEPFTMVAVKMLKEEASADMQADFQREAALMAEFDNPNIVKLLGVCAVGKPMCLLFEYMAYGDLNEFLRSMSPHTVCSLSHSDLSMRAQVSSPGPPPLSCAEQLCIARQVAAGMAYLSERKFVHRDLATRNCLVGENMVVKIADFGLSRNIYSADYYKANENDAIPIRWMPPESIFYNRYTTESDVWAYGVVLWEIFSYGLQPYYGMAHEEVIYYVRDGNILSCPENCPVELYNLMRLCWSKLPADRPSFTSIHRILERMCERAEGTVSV
The settings on record: at 0.1 µM.

Sequence of Tyrosine-protein kinase Lyn (Homo sapiens) (P07948 2-512 limits assumed): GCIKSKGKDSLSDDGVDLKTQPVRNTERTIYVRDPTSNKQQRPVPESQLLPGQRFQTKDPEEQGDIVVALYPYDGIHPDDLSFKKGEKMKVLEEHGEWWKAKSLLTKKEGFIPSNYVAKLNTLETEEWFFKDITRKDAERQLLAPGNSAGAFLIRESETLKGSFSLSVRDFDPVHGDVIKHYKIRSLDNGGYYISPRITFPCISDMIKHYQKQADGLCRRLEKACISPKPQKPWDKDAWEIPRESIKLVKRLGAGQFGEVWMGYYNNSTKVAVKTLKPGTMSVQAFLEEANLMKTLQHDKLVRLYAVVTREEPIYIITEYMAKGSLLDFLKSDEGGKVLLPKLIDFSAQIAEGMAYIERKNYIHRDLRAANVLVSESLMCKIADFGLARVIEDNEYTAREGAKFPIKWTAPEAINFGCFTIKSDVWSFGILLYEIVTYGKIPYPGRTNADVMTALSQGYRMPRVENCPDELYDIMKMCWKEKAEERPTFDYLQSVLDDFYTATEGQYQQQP
Sequence of Tyrosine-protein kinase Lck (Homo sapiens) (P06239 2-509 limits assumed): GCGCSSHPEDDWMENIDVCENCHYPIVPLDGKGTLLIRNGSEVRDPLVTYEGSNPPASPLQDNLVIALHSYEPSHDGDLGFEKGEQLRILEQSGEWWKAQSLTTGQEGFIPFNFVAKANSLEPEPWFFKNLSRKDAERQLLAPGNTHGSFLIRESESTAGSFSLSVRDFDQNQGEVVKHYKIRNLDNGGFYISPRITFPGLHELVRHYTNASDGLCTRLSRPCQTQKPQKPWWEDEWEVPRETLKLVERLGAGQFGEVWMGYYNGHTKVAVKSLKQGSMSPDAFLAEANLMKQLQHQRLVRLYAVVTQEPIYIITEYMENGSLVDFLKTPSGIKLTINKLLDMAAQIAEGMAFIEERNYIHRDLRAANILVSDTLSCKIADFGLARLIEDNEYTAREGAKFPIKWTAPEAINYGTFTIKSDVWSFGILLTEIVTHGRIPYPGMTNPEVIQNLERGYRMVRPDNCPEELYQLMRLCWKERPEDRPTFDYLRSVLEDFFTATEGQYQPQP
Sequence of Mast/stem cell growth factor receptor Kit (Homo sapiens) (P10721 whole entry): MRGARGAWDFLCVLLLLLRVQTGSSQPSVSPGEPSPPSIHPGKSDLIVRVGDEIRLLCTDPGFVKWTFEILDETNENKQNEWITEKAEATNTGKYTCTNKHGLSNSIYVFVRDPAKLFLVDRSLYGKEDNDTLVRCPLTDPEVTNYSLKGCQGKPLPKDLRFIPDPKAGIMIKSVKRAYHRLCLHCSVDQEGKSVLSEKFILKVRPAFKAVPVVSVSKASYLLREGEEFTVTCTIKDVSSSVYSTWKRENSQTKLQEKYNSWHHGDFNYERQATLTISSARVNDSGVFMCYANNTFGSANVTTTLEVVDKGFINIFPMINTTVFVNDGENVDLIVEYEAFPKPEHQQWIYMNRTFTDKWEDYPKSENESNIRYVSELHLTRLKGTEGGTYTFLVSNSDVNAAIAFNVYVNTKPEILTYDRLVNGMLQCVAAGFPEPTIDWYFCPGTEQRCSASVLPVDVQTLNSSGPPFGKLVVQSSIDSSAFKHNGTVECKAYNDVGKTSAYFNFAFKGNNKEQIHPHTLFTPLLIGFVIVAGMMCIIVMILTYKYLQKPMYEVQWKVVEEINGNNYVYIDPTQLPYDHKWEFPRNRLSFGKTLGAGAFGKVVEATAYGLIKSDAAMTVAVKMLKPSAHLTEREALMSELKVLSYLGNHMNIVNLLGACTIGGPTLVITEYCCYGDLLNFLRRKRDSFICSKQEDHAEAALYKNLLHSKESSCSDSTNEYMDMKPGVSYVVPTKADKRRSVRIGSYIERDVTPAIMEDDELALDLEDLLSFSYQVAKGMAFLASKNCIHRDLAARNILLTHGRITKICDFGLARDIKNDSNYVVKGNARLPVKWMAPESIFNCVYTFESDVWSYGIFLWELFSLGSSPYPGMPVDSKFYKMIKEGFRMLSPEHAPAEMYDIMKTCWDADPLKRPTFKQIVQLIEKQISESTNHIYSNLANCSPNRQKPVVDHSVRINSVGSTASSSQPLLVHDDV
Sequence of Mast/stem cell growth factor receptor Kit (Homo sapiens), P10721 [V560G] (P10721 whole entry V560G): as the sequence (P10721 whole entry) above, with V560G counted along it
Sequence of Mast/stem cell growth factor receptor Kit (Homo sapiens), P10721 [D816V] (P10721 whole entry D816V): as the sequence (P10721 whole entry) above, with D816V counted along it
Sequence of Hepatocyte growth factor receptor (Homo sapiens) (P08581 whole entry): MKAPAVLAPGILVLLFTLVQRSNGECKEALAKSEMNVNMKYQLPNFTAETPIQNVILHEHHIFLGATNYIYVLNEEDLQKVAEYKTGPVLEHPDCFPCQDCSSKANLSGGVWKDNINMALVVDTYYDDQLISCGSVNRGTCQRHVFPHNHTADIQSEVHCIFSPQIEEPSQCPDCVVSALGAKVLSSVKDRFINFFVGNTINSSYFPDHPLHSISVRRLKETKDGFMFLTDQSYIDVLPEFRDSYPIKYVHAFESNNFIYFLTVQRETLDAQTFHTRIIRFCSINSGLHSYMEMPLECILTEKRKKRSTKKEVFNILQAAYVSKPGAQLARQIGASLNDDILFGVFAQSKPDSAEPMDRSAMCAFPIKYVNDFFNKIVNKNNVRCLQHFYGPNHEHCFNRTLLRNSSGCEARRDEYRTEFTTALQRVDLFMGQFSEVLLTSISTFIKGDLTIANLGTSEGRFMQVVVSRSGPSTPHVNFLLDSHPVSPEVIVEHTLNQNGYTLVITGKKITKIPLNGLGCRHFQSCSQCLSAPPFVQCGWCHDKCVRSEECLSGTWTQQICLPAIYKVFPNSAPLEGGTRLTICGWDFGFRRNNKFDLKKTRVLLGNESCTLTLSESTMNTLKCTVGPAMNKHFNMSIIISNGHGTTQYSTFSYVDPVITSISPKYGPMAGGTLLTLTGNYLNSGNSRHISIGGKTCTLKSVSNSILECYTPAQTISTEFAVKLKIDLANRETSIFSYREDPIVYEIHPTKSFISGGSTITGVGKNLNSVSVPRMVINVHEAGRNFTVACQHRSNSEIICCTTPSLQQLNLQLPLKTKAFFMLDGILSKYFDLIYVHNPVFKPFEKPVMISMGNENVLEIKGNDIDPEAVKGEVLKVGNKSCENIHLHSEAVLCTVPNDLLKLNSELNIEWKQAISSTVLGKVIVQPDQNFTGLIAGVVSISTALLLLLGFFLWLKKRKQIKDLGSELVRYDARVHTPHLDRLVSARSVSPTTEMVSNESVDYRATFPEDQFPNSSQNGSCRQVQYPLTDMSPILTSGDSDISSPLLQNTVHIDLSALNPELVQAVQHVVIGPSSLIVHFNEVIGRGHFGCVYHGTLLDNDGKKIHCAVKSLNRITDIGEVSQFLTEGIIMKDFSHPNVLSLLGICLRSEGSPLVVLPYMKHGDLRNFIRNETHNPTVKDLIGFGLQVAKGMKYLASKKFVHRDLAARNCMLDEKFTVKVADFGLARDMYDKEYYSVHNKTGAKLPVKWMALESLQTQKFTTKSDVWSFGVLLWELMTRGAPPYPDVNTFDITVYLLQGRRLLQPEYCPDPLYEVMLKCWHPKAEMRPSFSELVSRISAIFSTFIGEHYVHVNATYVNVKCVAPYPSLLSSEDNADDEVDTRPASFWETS
Sequence of Mast/stem cell growth factor receptor Kit (Homo sapiens), P10721 [T670I] (P10721 whole entry T670I): as the sequence (P10721 whole entry) above, with T670I counted along it
Sequence of Leukocyte tyrosine kinase receptor (Homo sapiens) (P29376 whole entry): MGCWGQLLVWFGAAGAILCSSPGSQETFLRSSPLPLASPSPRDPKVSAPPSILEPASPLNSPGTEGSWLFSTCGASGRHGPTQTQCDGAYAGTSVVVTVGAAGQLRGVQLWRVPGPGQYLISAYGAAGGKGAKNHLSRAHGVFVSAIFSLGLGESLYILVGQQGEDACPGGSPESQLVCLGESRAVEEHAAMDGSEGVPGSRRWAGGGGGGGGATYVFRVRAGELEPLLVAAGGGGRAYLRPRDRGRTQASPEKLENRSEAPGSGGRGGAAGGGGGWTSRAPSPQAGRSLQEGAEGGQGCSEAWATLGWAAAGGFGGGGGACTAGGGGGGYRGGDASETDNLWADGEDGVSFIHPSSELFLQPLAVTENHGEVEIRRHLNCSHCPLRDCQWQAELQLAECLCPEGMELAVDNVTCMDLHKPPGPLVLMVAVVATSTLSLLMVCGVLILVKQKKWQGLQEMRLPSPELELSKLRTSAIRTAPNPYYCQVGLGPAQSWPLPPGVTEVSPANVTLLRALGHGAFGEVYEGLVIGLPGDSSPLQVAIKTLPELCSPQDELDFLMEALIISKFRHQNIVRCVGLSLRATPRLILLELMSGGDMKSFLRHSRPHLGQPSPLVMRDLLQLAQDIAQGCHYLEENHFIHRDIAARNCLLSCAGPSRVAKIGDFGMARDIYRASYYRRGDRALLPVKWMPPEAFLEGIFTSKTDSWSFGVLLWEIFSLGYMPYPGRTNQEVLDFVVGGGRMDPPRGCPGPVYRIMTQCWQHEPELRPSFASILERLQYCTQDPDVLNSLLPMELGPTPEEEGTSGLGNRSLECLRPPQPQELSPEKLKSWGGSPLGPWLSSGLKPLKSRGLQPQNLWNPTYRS

Consider `CCn1c(-c2nonc2N)nc2cncc(C(=O)NCCNC)c21`, for which the inhibition (commonly the change of the read-out against control, counted positive when it falls) in experiment [1] is 11.8%; in [2], 12.8%; in experiment [3], 3.67%; in [4], 3.08%; in [5], 6%; in experiment [6], -0.72%. Further, the inhibition was 0.98% in experiment [7]; 2.21% in experiment [8]; 3.67% in experiment [9]; 5.21% in [10]; 5.16% in experiment [11]; 5.55% in experiment [12]. Moreover, the inhibition came to 6.4% in [13]; 3.01% in [14]; 4.46% in experiment [15]; 3.05% in experiment [16]; 3.22% in [17]; 1.82% in experiment [18]. Further, the figures for the inhibition in [19] and in experiment [20] were 4.45% and 5.69%, respectively.
As for `N#Cc1cccc(Nc2ncc(-c3ccccc3)o2)c1`, the inhibition worked out at 79.6% in experiment [1]; 1.87% in experiment [2]; 2.5% in experiment [3]; 2.85% in [4]; 35.8% in experiment [5]; 4.29% in experiment [6]. The inhibition in experiment [7] was 23.8%; in experiment [8], 2.79%; in experiment [9], 1.76%; in [10], 4.04%; in experiment [11] it was 3.55%; in experiment [12], 3.97%. Further, the inhibition was 10.5% in experiment [13]; 2.56% in [14]; 9.05% in experiment [15]; 0.53% in [16]; 4.24% in experiment [17]; 2.46% in experiment [18]. Besides, the inhibition came to 5.36% in experiment [19] and 1.86% in [20].
Take `COc1cc(Nc2ncc(-c3ccccc3)o2)cc(OC)c1`: the inhibition in experiment [1] worked out at 97.2%; in experiment [2], 3.13%; in experiment [3], 2.77%; in [4], 21.6%; in [5] it was 81.7%; in [6], 33.6%. Moreover, the inhibition in experiment [7] was determined as 83.5%; in experiment [8], 2.6%; in experiment [9], 14.5%; in [10], 4.67%; in experiment [11] it was 5.66%; in experiment [12], 8.05%. In addition, the inhibition was 27.4% in experiment [13]; 5.81% in experiment [14]; 22.1% in experiment [15]; 3.6% in experiment [16]; 4.87% in experiment [17]; 3.69% in experiment [18]. In addition, the figures for the inhibition in [19] and in experiment [20] were 5.98% and 2.95%, respectively.
`O=C(Nc1n[nH]c2nnc(-c3cccnc3)cc12)C1CC1`: the inhibition in [1] was 2.59%; in experiment [2] it was -1.93%; in experiment [3], 1.15%; in [4], -0.12%; in experiment [5] it was 0.35%; in experiment [6], 2.26%. Besides, the inhibition in experiment [7] turned out to be 1.71%; in experiment [8], 1.03%; in [9], 3.69%; in [10] it was 1.26%; in [11] it was 0.15%; in experiment [12], 0.94%. Besides, the inhibition was 1.49% in [13]; 1.05% in [14]; 1.61% in experiment [15]; 1.05% in [16]; 1.8% in [17]; 3.88% in experiment [18]. Moreover, the values for the inhibition in experiment [19] and in experiment [20] were 0.68% and -0.19%, respectively.
On to `Cc1ccc(-c2cc3c(NC(=O)C4CC4)ncnc3o2)cc1`, for which the inhibition was 32.2% in [1]; 4.08% in experiment [2]; 5.68% in experiment [3]; 4.38% in experiment [4]; 8.01% in experiment [5]; -2.51% in [6]. The inhibition in experiment [7] came to 0.4%; in experiment [8] it was 2.92%; in experiment [9] it was 11.2%; in experiment [10] it was 4.28%; in experiment [11], 3.83%; in [12] it was 5.46%. The inhibition in [13] turned out to be 6.63%; in [14] it was 2.61%; in experiment [15], 5.69%; in experiment [16], 2.35%; in [17], 6.56%; in experiment [18], 4.71%. Moreover, the inhibition in experiment [19] came to 4.06%; in experiment [20], 2.65%.
Take `FC(F)(F)CNc1nccc(-c2cnn3ncccc23)n1`: the inhibition was 3.6% in [1]; 0.88% in experiment [2]; 2.79% in experiment [3]; 0.67% in experiment [4]; 0.91% in experiment [5]; -2.94% in [6]. Moreover, the inhibition was determined as 0.4% in experiment [7]; 1.7% in experiment [8]; 3.74% in [9]; 2.72% in [10]; 0.86% in experiment [11]; 3.13% in [12]. The inhibition in experiment [13] was 3.07%; in experiment [14], 2.86%; in experiment [15], 1.59%; in experiment [16] it was 2.37%; in [17] it was -0.52%; in [18], 0.67%. Besides, the inhibition worked out at 9.54% in [19] and 2.13% in experiment [20].
In the case of `COc1cc(N2CCN(C(C)C)CC2)ccc1Nc1nc(Nc2cccc3ncccc23)c2cc[nH]c2n1`, the inhibition in [1] is 2.29%; in [2], -1.39%; in experiment [3] it was -2.2%; in experiment [4] it was 0.28%; in experiment [5] it was 0.54%; in experiment [6] it was 0.73%. For the same compound, the inhibition was 6.87% in experiment [7]; 0.42% in [8]; 3.07% in [9]; 34.7% in experiment [10]; 80.2% in experiment [11]; 0.41% in experiment [12]. Besides, the inhibition in experiment [13] is 2.82%; in [14] it was 0.31%; in [15], 2.18%; in experiment [16], 0.54%; in experiment [17], 2.09%; in experiment [18], -2.89%. Further, the inhibition in experiment [19] was -1.9%; in [20], 5.11%.
As for `CC1=C(C(=O)Nc2ccc3[nH]ncc3c2)C(c2ccc(F)cc2)N=C(c2ccc(C(F)(F)F)nc2)N1` (stereo not given), the inhibition in experiment [1] is 5.44%; in [2] it was -0.02%; in experiment [3], -2.78%; in experiment [4] it was 1.78%; in experiment [5], 1.33%; in [6], 1.39%. The inhibition in [7] is 3.28%; in experiment [8], 3.06%; in [9], 2.27%; in experiment [10], 1.67%; in [11] it was 3.48%; in experiment [12], 2.25%. In addition, the inhibition turned out to be 5.17% in [13]; 0.9% in experiment [14]; 3.68% in experiment [15]; 1.51% in [16]; 2.57% in experiment [17]; 3.67% in [18]. Moreover, the inhibition in [19] was determined as 2.53%; in experiment [20], 2.32%.
On to `CS(=O)(=O)Nc1ccc(-c2ccc3c(NC(=O)C4CC4)n[nH]c3c2)cc1`, for which the inhibition came out at 6.32% in experiment [1]; 2.91% in [2]; 2.86% in [3]; 1.55% in experiment [4]; 1.56% in experiment [5]; 0.02% in [6]. The inhibition is 0.94% in experiment [7]; 2.88% in [8]; 8.63% in experiment [9]; 4.21% in [10]; 3.75% in experiment [11]; 3.8% in experiment [12]. Besides, the inhibition was 4.62% in experiment [13]; 2.46% in experiment [14]; 3.58% in [15]; 0.84% in experiment [16]; 3.15% in [17]; 6.7% in experiment [18]. In addition, the inhibition in experiment [19] was -3.22%; in experiment [20] it was 3.2%.
